Out of some 220,000 compounds screened, about 2,400 (1.1%) were called active. Many of the other results were omitted from the sample, so actives are more common in it than they were. Unmarked numbers belong to inactive results.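 How the source made its calls: active means inhibition above a per-campaign cutoff, the mean inhibition of all tested compounds plus 3 SD (cut at about 27% in these data); inactive means the rest.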
Assay: growth loss in parental Ba/F3 cells – cell-based, murine pro-B, CellTiter-Glo luminescence, counter-screen for JAK2V617F inhibitor project (AID 1486);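 further: 0% = DMSO wells and 100% = JAK Inhibitor I control wells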
Conditions: Ba/F3 parental viability, CellTiter-Glo ATP luminescence; at 5.6 µM; hits give high values

SMILES | inhibition
Cc1cc(OCCN2CCCC2)ccc1C(C)C | 1.72%
CCN(CC)c1ccc(NC(=O)c2ccc(Cl)nc2)cc1 | 72.5% (active)
CC(C)NC(=S)N1CCN(C(c2ccccc2)c2ccccc2)CC1 | 5.27%
CC1CCCCN1S(=O)(=O)c1ccc(S(=O)(=O)N(CC(=O)Nc2ccccc2)Cc2cccs2)cc1 (configuration not stated) | 1.87%
COc1ccc(-n2cc(CNC3CCOCC3)c(-c3cccc(F)c3)n2)cc1 | 5.7%
CCCCC(NC(=O)c1cccc(Br)c1)C(=O)O (configuration not stated) | 0.6%
COc1ccc(NC(=S)Nc2ccccc2Cl)cn1 | 9.94%
Oc1ccc(N=Nc2nccs2)c(O)c1 | 0.92%
COc1cccc(C(=O)Nc2ccc(N3CCCC3)cc2)c1 | 45.8% (active)
CC(C)c1cc(CN2CCOCC2)cc(C(C)C)c1O | -1.01%
Cc1cc(C)c(C(N)=O)c(Cl)n1 | 1.66%
CCCOC(=O)c1[nH]c2c(c1C)C(=O)CC(c1cc(OC)c(OC)c(OC)c1)C2 (configuration not stated) | 41.3% (active)
O=C1N/C(=C/c2cccn2-c2ccccc2)C(=O)N1c1cccc(Cl)c1 | 52.5% (active)
O=C(CSc1nnc(-c2c[nH]c3ccccc23)n1-c1ccc(F)cc1)NCc1ccco1 | 93.5% (active)
Cc1cc([N+](=O)[O-])ccc1NC(=O)c1ccc(NC(=O)C(C)C)cc1 | 6.88%
O=C(c1cccnc1)N(c1cc2sc(=O)oc2c2ccccc12)S(=O)(=O)c1ccccc1 | 12.4%
O=S(=O)(c1ccc(-c2ccccc2)cc1)N1CCCC1 | 7.94%
COc1ccc(Nc2cc(Cl)ccc2C(=O)O)cn1 | -9.44%
Cc1ccc(-c2c[n+](CC(=O)Nc3ccccc3)c3n2CCC3)cc1 | 0.41%
C/C(=N/Nc1nc(-c2ccccc2)c(CC(=O)O)s1)c1ccccc1 | 2.81%
COc1ccc(CC(NC(C)=O)C(=O)NC2CCN(C(=O)C3CC3)CC2)cc1OC (configuration not stated) | -2.26%
COc1ccc(Nc2nc(-c3ccccc3)cs2)cc1 | 4.08%
COc1ccc(N2CCN(Cc3cc(=O)oc4ccc5ccccc5c34)CC2)cc1 | 5.38%
CCc1ccc(Oc2nc([N+](=O)[O-])nn2C)cc1 | -0.05%
NS(=O)(=O)c1ccc(NC(=S)NC(=O)c2cccc(Br)c2)cc1 | 7.4%
Cc1cccc(NC(=O)COc2ccc(Br)cc2C)n1 | 6.66%
CNC(=O)COc1ccc(S(=O)(=O)Nc2ccccc2)cc1 | 0.46%

From PubChem BioAssay AID1486 (The Scripps Research Institute Molecular Screening Center, 2009)
